Results from the supplement of paper PMC10849652.
Of roughly 8,800 targets only a part is listed; those with a hit were picked by preference. About 0.5% of all pairs of compound and target were hits.

The targets below were run with C=CC(=O)N1CCC[C@@H](n2nc(-c3ccc(Oc4ccccc4)cc3)c3c(N)ncnc32)C1 [ibrutinib] (assay: log2 fold change, soluble protein after heating vs DMSO (PISA); higher = thermal stabilisation; K562 lysate, 10 uM; active = over 0.2 and 3.5 SD of the protein, either way, in both replicates (recomputed)).
Method in brief: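 K562 pellets were dounce-homogenised in PBS pH 7.4 containing 1 mM MgCl2, and the crude extract, at 1 mg/mL protein, was exposed to 10 μM compound for 30 min. Aliquots were heated for 3 min across 48°C-58°C, pooled, brought to 0.5% NP-40 at 4°C and spun at 21,000xg for 90 min, with the supernatant taken as soluble protein. TMTpro 16plex LC-MS/MS with equalised channel sums quantified that protein. Values are log-two fold changes in thermal stability relative to solvent controls, taken from duplicates.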

Sequence of UniProt Q9BRZ2 (Q9BRZ2 whole entry, looked up): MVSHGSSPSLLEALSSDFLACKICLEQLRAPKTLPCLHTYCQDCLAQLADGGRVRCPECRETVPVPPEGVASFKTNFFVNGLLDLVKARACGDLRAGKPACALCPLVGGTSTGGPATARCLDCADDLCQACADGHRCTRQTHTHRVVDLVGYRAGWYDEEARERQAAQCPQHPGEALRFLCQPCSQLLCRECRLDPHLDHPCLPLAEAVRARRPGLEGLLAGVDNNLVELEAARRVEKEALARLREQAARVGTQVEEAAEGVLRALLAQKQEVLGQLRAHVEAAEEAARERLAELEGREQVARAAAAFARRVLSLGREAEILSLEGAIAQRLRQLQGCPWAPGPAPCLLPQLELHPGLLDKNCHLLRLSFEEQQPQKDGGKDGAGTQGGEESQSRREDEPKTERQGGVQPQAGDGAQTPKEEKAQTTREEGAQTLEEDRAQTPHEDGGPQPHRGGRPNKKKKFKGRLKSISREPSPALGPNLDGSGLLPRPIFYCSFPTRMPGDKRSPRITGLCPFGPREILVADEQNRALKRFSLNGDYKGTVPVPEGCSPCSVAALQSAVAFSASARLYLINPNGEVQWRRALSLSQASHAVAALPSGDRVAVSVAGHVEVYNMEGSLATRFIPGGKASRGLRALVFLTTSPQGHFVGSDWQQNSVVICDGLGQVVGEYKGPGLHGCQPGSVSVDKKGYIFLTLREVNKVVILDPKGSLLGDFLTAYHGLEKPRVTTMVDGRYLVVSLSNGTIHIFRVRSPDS
Sequence of UniProt Q8N0Z6 (Q8N0Z6 whole entry, looked up): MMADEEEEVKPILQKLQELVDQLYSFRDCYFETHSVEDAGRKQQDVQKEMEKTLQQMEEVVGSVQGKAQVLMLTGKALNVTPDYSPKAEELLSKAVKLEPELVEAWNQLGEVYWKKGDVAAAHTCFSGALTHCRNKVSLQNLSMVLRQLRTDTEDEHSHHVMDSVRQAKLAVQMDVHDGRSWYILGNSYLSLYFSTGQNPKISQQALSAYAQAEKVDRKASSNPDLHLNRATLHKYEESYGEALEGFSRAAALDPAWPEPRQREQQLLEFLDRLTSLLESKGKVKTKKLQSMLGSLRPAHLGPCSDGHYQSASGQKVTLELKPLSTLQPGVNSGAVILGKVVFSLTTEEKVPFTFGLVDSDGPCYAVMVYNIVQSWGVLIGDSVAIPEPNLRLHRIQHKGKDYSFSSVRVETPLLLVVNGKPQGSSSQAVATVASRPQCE
Sequence of UniProt Q9UNS1 (Q9UNS1 whole entry, looked up): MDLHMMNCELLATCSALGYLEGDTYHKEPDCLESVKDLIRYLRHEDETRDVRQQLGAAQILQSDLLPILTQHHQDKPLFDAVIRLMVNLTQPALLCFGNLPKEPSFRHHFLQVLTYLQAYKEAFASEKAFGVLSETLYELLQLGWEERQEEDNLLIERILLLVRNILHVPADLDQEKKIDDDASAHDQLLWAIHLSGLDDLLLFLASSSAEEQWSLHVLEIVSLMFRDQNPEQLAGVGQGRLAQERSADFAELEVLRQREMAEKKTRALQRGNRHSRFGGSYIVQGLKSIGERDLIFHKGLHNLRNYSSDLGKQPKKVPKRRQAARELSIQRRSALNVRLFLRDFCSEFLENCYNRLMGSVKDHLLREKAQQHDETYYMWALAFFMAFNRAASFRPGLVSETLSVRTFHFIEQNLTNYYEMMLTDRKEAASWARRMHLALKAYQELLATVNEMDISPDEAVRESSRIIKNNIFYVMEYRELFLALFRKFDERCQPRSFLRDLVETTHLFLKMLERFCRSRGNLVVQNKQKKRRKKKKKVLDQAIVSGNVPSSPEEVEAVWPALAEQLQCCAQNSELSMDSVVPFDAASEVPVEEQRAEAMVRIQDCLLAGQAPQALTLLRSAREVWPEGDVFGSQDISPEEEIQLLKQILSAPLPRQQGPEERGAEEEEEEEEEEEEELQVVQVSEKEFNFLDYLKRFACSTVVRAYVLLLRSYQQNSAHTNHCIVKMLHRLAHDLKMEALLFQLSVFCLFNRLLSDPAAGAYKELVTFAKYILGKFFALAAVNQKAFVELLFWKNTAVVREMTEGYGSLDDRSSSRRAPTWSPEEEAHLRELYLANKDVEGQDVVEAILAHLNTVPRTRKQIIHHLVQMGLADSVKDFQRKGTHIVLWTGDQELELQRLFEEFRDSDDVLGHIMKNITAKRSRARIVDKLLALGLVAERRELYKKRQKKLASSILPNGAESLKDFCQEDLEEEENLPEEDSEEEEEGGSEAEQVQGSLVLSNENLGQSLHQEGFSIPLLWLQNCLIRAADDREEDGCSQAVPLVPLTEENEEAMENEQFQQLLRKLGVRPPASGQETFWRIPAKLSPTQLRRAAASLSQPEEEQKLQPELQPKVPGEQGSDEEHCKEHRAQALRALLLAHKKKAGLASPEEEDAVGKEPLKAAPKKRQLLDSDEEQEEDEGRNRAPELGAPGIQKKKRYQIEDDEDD
Sequence of UniProt P67936 (P67936 whole entry, looked up): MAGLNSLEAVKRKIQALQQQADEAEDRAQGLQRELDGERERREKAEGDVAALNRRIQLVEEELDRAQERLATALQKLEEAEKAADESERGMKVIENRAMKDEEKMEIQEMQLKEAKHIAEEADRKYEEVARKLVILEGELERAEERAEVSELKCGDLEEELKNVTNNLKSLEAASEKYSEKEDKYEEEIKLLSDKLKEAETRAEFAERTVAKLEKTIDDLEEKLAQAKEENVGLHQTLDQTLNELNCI
Sequence of UniProt O95857 (O95857 whole entry, looked up): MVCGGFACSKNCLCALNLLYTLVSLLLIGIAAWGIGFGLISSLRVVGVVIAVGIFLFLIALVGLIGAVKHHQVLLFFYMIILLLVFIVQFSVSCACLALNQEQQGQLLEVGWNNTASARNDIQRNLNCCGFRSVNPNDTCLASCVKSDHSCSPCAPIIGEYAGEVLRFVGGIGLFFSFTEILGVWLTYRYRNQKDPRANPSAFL
Sequence of UniProt Q12933 (Q12933 whole entry, looked up): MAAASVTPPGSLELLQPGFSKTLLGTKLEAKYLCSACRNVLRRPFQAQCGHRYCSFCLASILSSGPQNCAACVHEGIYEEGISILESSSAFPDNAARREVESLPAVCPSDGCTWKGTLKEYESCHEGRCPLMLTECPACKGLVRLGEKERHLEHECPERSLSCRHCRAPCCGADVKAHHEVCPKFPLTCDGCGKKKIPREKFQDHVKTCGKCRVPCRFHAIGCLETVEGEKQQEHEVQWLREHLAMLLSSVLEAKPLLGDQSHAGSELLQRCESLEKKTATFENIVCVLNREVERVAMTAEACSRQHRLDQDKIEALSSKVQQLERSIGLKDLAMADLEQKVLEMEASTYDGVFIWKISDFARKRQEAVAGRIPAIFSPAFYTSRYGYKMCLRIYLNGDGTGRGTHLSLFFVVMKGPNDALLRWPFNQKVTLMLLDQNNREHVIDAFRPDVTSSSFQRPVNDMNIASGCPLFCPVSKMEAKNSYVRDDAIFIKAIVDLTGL
Sequence of UniProt P51668 (P51668 whole entry, looked up): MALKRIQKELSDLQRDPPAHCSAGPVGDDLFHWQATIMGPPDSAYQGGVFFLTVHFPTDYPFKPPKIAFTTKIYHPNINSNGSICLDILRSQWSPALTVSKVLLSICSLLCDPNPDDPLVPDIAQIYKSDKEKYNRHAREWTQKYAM
Sequence of UniProt Q96Q05 (Q96Q05 whole entry, looked up): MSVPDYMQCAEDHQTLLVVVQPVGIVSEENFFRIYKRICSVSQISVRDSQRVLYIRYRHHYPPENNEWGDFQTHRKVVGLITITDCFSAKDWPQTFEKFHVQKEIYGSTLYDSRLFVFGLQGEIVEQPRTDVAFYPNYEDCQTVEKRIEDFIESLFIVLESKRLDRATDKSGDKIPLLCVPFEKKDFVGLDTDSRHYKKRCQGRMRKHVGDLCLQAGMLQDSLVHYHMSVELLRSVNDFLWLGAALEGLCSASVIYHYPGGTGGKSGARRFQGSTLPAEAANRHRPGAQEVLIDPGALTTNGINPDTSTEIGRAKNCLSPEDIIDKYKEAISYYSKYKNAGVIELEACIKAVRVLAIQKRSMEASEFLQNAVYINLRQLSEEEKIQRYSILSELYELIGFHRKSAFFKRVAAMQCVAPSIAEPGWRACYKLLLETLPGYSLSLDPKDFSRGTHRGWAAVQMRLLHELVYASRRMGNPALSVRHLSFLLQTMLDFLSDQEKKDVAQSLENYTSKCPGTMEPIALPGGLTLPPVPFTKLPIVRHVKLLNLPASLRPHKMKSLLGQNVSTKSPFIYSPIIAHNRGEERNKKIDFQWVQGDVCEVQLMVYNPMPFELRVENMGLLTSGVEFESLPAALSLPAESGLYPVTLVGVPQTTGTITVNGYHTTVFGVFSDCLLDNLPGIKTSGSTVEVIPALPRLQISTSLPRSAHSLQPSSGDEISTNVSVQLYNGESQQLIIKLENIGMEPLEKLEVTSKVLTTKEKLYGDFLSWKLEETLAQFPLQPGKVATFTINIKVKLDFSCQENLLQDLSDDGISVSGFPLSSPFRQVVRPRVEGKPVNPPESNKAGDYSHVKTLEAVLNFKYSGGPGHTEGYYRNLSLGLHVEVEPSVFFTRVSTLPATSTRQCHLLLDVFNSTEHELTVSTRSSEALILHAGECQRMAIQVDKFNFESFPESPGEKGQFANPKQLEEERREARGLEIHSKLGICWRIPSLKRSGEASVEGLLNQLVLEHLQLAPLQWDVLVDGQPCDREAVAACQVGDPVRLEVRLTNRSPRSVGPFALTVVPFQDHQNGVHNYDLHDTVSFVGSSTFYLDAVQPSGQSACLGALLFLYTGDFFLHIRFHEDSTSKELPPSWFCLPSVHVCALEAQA
Sequence of UniProt Q96S44 (Q96S44 whole entry, looked up): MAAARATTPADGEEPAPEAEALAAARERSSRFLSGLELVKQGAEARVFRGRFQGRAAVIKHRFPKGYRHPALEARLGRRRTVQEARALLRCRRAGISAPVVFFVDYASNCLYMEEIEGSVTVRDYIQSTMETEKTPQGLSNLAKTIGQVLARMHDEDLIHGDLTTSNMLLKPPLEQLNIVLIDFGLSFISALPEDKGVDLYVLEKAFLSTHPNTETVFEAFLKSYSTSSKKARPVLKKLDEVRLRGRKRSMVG

log2 fold change, inactive:
TOR3A (UniProt Q9H497) 0.008, TRAF2 isoform 2 (UniProt Q12933) -0.026, TBRG4 (UniProt Q969Z0) 0.014, TBL3 (UniProt Q12788) -0.006, UBE3B (UniProt Q7Z3V4) 0.041, TRA2A (UniProt Q13595) 0.127, TJP1 isoform 2 (UniProt Q07157) 0.019, TPM4 isoform 2 (UniProt P67936) -0.062, TUBGCP3 (UniProt Q96CW5) -0.007, TGOLN2 isoform 7 (UniProt O43493) -0.023, TSPAN13 (UniProt O95857) 0.018, TIMELESS (UniProt Q9UNS1) 0.011, TRMT2A (UniProt Q8IZ69) 0.002, TTC12 isoform 2 (UniProt Q9H892) -0.002, TMPO (UniProt P42167) -0.003, TBK1 (UniProt Q9UHD2) -0.02, TGFBRAP1 (UniProt Q8WUH2) 0.002, TMEM14C (UniProt Q9P0S9) 0.04, TMEM164 (UniProt Q5U3C3) 0.053, TPM3 (UniProt P06753) 0.009, TTI2 (UniProt Q6NXR4) 0.012, TBC1D23 (UniProt Q9NUY8) 0.034, TRIM25 (UniProt Q14258) -0.001, UBE2D1 (UniProt P51668) -0.033, TPP2 (UniProt Q5VZU9) 0.073, TRMT12 (UniProt Q53H54) -0.083, TCAF2 (UniProt A6NFQ2) 0.009, TRIM56 (UniProt Q9BRZ2) 0.023, TTC27 (UniProt Q6P3X3) -0.025, UBR5 (UniProt O95071) -0.001, TROAP (UniProt Q12815) 0.191, TUBGCP2 isoform 4 (UniProt Q9BSJ2) -0.001, TTC5 (UniProt Q8N0Z6) 0.019, TRIM33 (UniProt H0Y612) 0.016, TP53RK (UniProt Q96S44) 0.02, TFCP2 (UniProt Q12800) -0.055, TIAL1 isoform 2 (UniProt Q01085) 0.018, TRIM65 (UniProt Q6PJ69) 0.053, TTF2 (UniProt Q9UNY4) 0.003, TRAPPC9 isoform 2 (UniProt Q96Q05) 0.003
